Reference: PubChem BioAssay (NCI)
Compounds without any hit were thinned out: in the full panel of roughly 83,000, 20% have a hit.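 Each cell line was grown in a 96-well plate and treated with one concentration of compound for 48 hours. Values below 10 were considered active.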 Unmarked numbers belong to inactive results. The source made the active and inactive calls.

Tests used:
Test in all cases: NCI-60 one-dose screen, 48 h (100 = growth as untreated, 0 = no growth, -100 = all killed)
Settings in all cases: 10 µM unless noted
[1] = system: DU-145 prostate
[2] = system: K-562 leukemia
[3] = system: MALME-3M melanoma
[4] = system: MDA-MB-231 breast
[5] = system: RXF 393 renal
[6] = system: SF-268 CNS
[7] = system: SF-295 CNS
[8] = system: SF-539 CNS
[9] = system: UACC-257 melanoma
[10] = system: M14 melanoma

SMILES	growth [1]	growth [2]	growth [3]	growth [4]	growth [5]	growth [6]	growth [7]	growth [8]	growth [9]	growth [10]
CC1=C(C)C(=O)C(Nc2ccc(C)c(C)c2)=C(Br)C1=O	109%	-2.41% (active)	114%	65.1%	87.9%	98.4%	92.9%	98.9%	98.5%	96.5%
CC1=C(SCC(=O)OCCCCCC(C)C)C(=O)c2ccccc2C1=O	109%	81.1%	116%	83.5%	94.2%	96.4%	101%	88.8%	104%	96.8%
Cc1ccc2c(n1)C(=O)C(Cl)=C(Nc1ccc(C(C)C)cc1)C2=O	16.2%	0.714% (active)	-33.9% (active)	-41% (active)	-93.6% (active)	77.1%	82.8%	96.2%	-70.3% (active)	25.6%
CCc1cc(OC(=O)N2CCN(CCC(C)(COC(C)(C)C)COC(C)(C)C)CC2)ccc1Nc1cc(-c2ccc(-n3cccn3)cc2)[nH]n1	84%	52.1%	89.7%	83.5%	41%	73.8%	85.1%	88.8%	92.9%	97.6%
O=C(CCCCCCNC(=O)C(O)(O)C(F)(F)F)Nc1ccc(Br)cc1	0.633% (active)	15.2%	10.1%	28.4%	-38.1% (active)	8.01% (active)	-25.3% (active)	18.5%	15.5%	25.1%
CCCCCCCCCCCC(=O)NC(C)(C)C(=O)N1CCCC1C(=O)NC(C)(C)C(=O)NC(C)(C)C(=O)N1CCCC1C(=O)NC(C)(C)C(=O)NC(C)(C)C(=O)N1CCCC1C(=O)NC(C)C(=O)NCCC(=O)NC(C)C(=O)NC(C)(C)C(=O)NC(C)(C)C(=O)NC(C)(C)C(=O)NCCC(=O)NC(C)(C)C(=O)NC(C)(C)C(=O)NC(C)(C)C(=O)NC(C)C(=O)NCCC(=O)O (stereo not given)	-99.4% (active)	-65.4% (active)	-89.4% (active)	-87.5% (active)	-94.5% (active)	-60.6% (active)	-97.1% (active)	-92% (active)	-91.8% (active)	-97.3% (active)
CN1CCN(c2ccc(Nc3nc(NCCCNS(=O)(=O)c4ccc(F)cc4)c4sccc4n3)cc2)CC1	72.6%	10.4%	-66.2% (active)	43.2%	36.5%	60.3%	32.4%	-76% (active)	-28.6% (active)	-21.3% (active)
O=S1SC(c2ccccc2)=NN1c1cc(F)cc(F)c1 (stereo not given)	57.2%	22.5%	75.5%	69.4%	52.2%	54.3%	52.1%	60.6%	69.3%	20.6%
NS(=O)(=O)c1ccc(Nc2nc(Nc3ccccc3)nc(N3N=C(c4ccc(Cl)cc4)CC3c3ccc(Cl)cc3)n2)cc1 (stereo not given)	50.4%	32.5%	42.5%	54.3%	-3.26% (active)	59.4%	56.7%	58%	65.8%	34.6%
CCC1=Cc2c(OC)cccc2OC12C=Cc1c(OC)cccc1O2 (stereo not given)	27.1%	7.63% (active)	50.9%	11%	1.82% (active)	58.6%	4.11% (active)	-5.65% (active)	75.7%	6.53% (active)
O=C(CCCCCCNC(=O)C(O)(O)C(F)(F)F)Nc1ccc(-c2ccccc2)cc1	12%	9.55% (active)	3.09% (active)	25%	-45% (active)	-4.51% (active)	-32.1% (active)	19.7%	14.8%	20.7%
CN1CCN(c2ccc(Nc3nc(NCCCNS(=O)(=O)c4ccc(Cl)cc4)c4sccc4n3)cc2)CC1	30.8%	12.5%	-88.4% (active)	9.29% (active)	-76.7% (active)	5.08% (active)	-68.5% (active)	-85.3% (active)	-80.2% (active)	-60.4% (active)
CCOC(=O)c1ccc(NC2=CC(=O)C(C)=C(C)C2=O)cc1	109%	61.6%	97.1%	75.2%	93.2%	85.6%	52.1%	99.2%	84.1%	89.7%
CN1CCN(Cc2ccc(/C=N/Nc3ccnc4cc(Cl)ccc34)cc2)CC1	75.1%	4.76% (active)	94.5%	71.5%	74.6%	99.8%	90%	64.7%	111%	96.9%
O=C(CSc1nc2ccccc2c(=O)n1-c1ccc(Cl)c(Cl)c1)Nc1ccc(S(=O)(=O)Nc2ccc(Cl)nn2)cc1	101%	96.5%	98.5%	90.8%	88.1%	100%	101%	90.7%	93.5%	86.2%
C#C[C@]1(O)CC[C@H]2[C@@H]3CC=C4c5sc(N6CCN(C)CC6)nc5CC[C@]4(C)[C@H]3CC[C@@]21C	75.5%	0.102% (active)	56.9%	62%	-22.1% (active)	52.4%	-39.8% (active)	7.74% (active)	61.5%	-73.4% (active)
COc1ccc(-c2nc(C#N)c(N3CCC(S(=O)(=O)N4CCOCC4)CC3)o2)cc1	100%	98.8%	107%	95.1%	108%	94.2%	102%	97.5%	109%	109%
Cc1ccc(C(=O)Nc2ccc(CNCCN3CCNCC3)c(C(F)(F)F)c2)cc1C#Cc1cnc2cccnn12	6.09% (active)	-22.2% (active)	-70.8% (active)	-75.6% (active)	-90.1% (active)	-14.2% (active)	-37.4% (active)	-83% (active)	-6.59% (active)	-64.6% (active)
C#CCN(C)CCCOc1ccc(NCc2ccc(/C=C/C(=O)NO)cc2)cc1Cl	13.7%	15.3%	4.84% (active)	16.1%	-56.2% (active)	12.9%	-65.5% (active)	-7.77% (active)	21%	0.456% (active)
COc1ccc(/C=N/NC(=O)c2c(N)nn(C)c2Nc2ccccc2)cc1	76.3%	19.2%	44.7%	65.1%	37.3%	58.6%	9.85% (active)	40.2%	56.4%	13%
CC(=O)c1c([Si](C)(C)C)c2cc(C#N)ccn2c1C(=O)c1ccc(Br)cc1	99.9%	82.4%	92.9%	85.4%	78.5%	79.1%	90.9%	95.5%	101%	97.4%
Cc1ccc(OCc2occc2C(=O)N2CCOCC2)cc1	103%	98.9%	102%	109%	99.8%	97.5%	96.3%	100%	116%	99.3%
O=C(CSc1nnc(-c2cccs2)n1-c1ccccc1)Nc1ccccc1F	102%	26.6%	70.2%	86.5%	90.7%	93.7%	83.2%	87.9%	95.3%	74.7%
CCN(CC)c1ccc(/C=N/NC(=O)c2ccc(NS(C)(=O)=O)cc2)cc1	37.9%	14.8%	15.5%	43.2%	12.3%	32%	11.4%	18.6%	-4.47% (active)	0.0523% (active)
CCC(=C(c1ccc(OCCN2CCCCCC2)cc1)c1ccc(OCCN2CCCCCC2)cc1)c1ccc(Cl)cc1	39.4%	-32.8% (active)	-55.4% (active)	33.6%	-72.3% (active)	56%	-77.3% (active)	-79.6% (active)	-55.8% (active)	-74.4% (active)
Cc1ccc(/C=N/Nc2nc(Nc3ccccc3)nc(Nc3ccc(S(N)(=O)=O)cc3)n2)cc1	65.1%	56.8%	91.8%	73.4%	-2.59% (active)	87.1%	57.7%	44.7%	101%	72.8%
